{"source": "PubChem BioAssay", "note": "Results filed as inconclusive are left out. Calls of active or inactive are those of the source. No cut-off is given here; in the data, nearly all actives have AC50 up to about 26 µM.", "data": [{"assay": "viability loss in pontine glioma line – cell-based, SU-DIPG-XXV, MIPE5.0, CellTiter-Glo, qHTS, dose response (AID 1347065);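 note: cells exposed to compound for 48 hours before ATP readout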", "conditions": "CellTiter-Glo ATP luminescence", "values": [{"smiles": "COc1cc(N2CCN(C)CC2)ccc1Nc1ncc2c(n1)N(C)c1ccccc1C(=O)N2C", "AC50": "18.6 µM (active)"}, {"smiles": "Cc1c(-c2ccnn2C)cc(C(=O)NCc2ccc(S(C)(=O)=O)cn2)c(=O)n1-c1cccc(C(F)(F)F)c1", "outcome": "inactive"}, {"smiles": "COC1CCC(N2C(=O)CNc3ncc(-c4ccc(C(C)(C)O)nc4)nc32)CC1", "note": "(centres undefined)", "AC50": "11.8 µM (active)"}, {"smiles": "CN1CCN(C2CCC(n3cc(-c4ccc(Oc5ccccc5)cc4)c4c(N)ncnc43)CC2)CC1", "note": "(centres undefined)", "AC50": "1.86 µM (active)"}, {"smiles": "CN1CCN(C(=O)[C@H]2[C@@H](C(=O)O)[C@H]3CC[C@@H]2O3)CC1", "outcome": "inactive"}, {"smiles": "C[C@@H]1COCCN1c1cc(-c2ccnn2C)c2ccnc(-c3ccn[nH]3)c2n1", "AC50": "1.86 µM (active)"}, {"smiles": "C[C@@H](OC[C@@]1(c2ccccc2)CC[C@]2(CCC(=O)N2)CN1)c1cc(C(F)(F)F)cc(C(F)(F)F)c1", "AC50": "18.6 µM (active)"}, {"smiles": "COC(=O)c1ccc([C@H]2c3[nH]c4ccccc4c3C[C@H](C(=O)OC)N2C(=O)CCl)cc1", "AC50": "5.25 µM (active)"}, {"smiles": "O=C(Nc1nnc(-c2ccco2)o1)c1cc(-c2ccccc2)nc2ccccc12", "AC50": "20.9 µM (active)"}, {"smiles": "COc1c(C)cc(NC(=O)c2nn(Cc3ccc(F)cc3)c3c2CN(C(=O)c2ccc[nH]2)C[C@]3(C)C(N)=O)cc1C", "outcome": "inactive"}, {"smiles": "O=C([O-])C[O-].[Pt+2]", "outcome": "inactive"}, {"smiles": "COc1cccc(-c2c(C)n(Cc3c(F)cccc3C(F)(F)F)c(=O)n(C[C@H](NCCCC(=O)O)c3ccccc3)c2=O)c1F", "outcome": "inactive"}, {"smiles": "CNCCCOc1cc(F)c(-c2c(Cl)nc3ncnn3c2N[C@@H](C)C(F)(F)F)c(F)c1", "AC50": "0.118 µM (active)"}, {"smiles": "COCCNCc1ccc(-c2cc3nccc(Oc4ccc(NC(=S)NC(=O)Cc5ccc(F)cc5)cc4F)c3s2)nc1", "AC50": "4.17 µM (active)"}, {"smiles": "O=c1c(-c2ccc(O)cc2)coc2c([C@@H]3O[C@H](CO)[C@@H](O)[C@H](O)[C@H]3O)c(O)ccc12", "outcome": "inactive"}, {"smiles": "Cc1c(NC(=O)c2cc3c(s2)CCCC3)cccc1-c1cn(C)c(=O)c(Nc2ccc(C3C(=O)N(C)CCN3C)cc2)n1", "note": "(centres undefined)", "AC50": "18.6 µM (active)"}, {"smiles": "COc1ccc2c(c1)CC[C@@H](CN(C)CC(=O)O)[C@H]2c1ccccc1", "outcome": "inactive"}, {"smiles": "COc1ccc2[nH]c(C(=O)N3CCC(CC(C)(C)O)CC3)cc2c1", "outcome": "inactive"}, {"smiles": "Oc1ccc([C@@H]2Oc3ccc(O)cc3[C@@H]3CCC[C@@H]32)cc1", "AC50": "11.8 µM (active)"}, {"smiles": "Cc1ccc(-c2nn(C(C)(C)CNC(=O)c3ccncc3)c3ncnc(N)c23)cc1", "AC50": "13.2 µM (active)"}, {"smiles": "N[C@@H](CCC(=O)O)C(=O)N[C@@H](Cc1c[nH]c2ccccc12)C(=O)O", "outcome": "inactive"}, {"smiles": "CCS(=O)(=O)N1CC(CC#N)(n2cc(-c3ncnc4[nH]ccc34)cn2)C1", "AC50": "18.6 µM (active)"}, {"smiles": "NC(=O)[C@H]1CCS[C@@H]2C[C@]3(CCCN3C(=O)Cc3ccc(NC(=O)COc4ccc(Cl)cc4Cl)cc3)C(=O)N12", "AC50": "10.5 µM (active)"}, {"smiles": "Nc1cc(COc2c(Cl)cc(C[C@H](N)C(=O)O)cc2Cl)c2oc(-c3ccccc3)nc2c1", "outcome": "inactive"}, {"smiles": "CC[C@H](NC(=O)[C@H](CS(=O)(=O)CC1CC1)N[C@@H](c1ccc(F)cc1)C(F)(F)F)C(=O)C(=O)NC1CC1", "outcome": "inactive"}, {"smiles": "CO[C@@H]1C(N(C)C(=O)c2ccccc2)C[C@H]2O[C@]1(C)n1c3ccccc3c3c4c(c5c6ccccc6n2c5c31)C(=O)NC4=O", "note": "(some centres undefined)", "AC50": "0.934 µM (active)"}, {"smiles": "COc1ccc(S(=O)(=O)N[C@@H](CNc2nc(C)nc(N3CCC(c4ccc5c(n4)NCCC5)CC3)c2C)C(=O)O)cc1", "outcome": "inactive"}, {"smiles": "Cc1nnc(C[C@@H]2C=C(c3ccc(Cl)cc3)c3ccccc3-n3c(C)nnc32)o1", "AC50": "14.8 µM (active)"}, {"smiles": "O=C1NC(=O)[C@@H](c2c[nH]c3ccccc23)[C@H]1c1cn2c3c(cccc13)CCC2", "AC50": "0.742 µM (active)"}, {"smiles": "O=C(Nc1nccs1)C(c1cc(F)ccc1O)N1Cc2ccccc2C1=O", "note": "(centres undefined)", "outcome": "inactive"}, {"smiles": "Fc1ccc2[nH]ccc2c1-c1nc(N2CCOCC2)c2sc(CN3CCN(CC4CC4)CC3)cc2n1", "AC50": "23.5 µM (active)"}, {"smiles": "CCc1c(C(=O)NNC(=O)[C@@H](O)c2cc(F)cc(F)c2)ccc(O)c1C", "outcome": "inactive"}, {"smiles": "C=CC(=O)N1CCC[C@H](n2c(=O)n(-c3ccc(Oc4ccccc4)cc3)c3c(N)ncnc32)C1", "AC50": "7.42 µM (active)"}, {"smiles": "CCC[C@H](N[C@H]1CCc2cc(F)cc(F)c2C1)C(=O)Nc1cn(C(C)(C)CNCC(C)(C)C)cn1", "AC50": "18.6 µM (active)"}, {"smiles": "CCCCCCCCCCCCCCCCOCCCOP(=O)(O)COC(CO)Cn1ccc(N)nc1=O", "note": "(centres undefined)", "outcome": "inactive"}, {"smiles": "CN[C@@H](C)C(=O)N[C@H](C(=O)N1CCC[C@H]1c1nc(C(=O)c2ccc(F)cc2)cs1)C1CCCCC1", "outcome": "inactive"}, {"smiles": "C[C@@H](Oc1cc(-n2cnc3ccc(CN4CCN(C)CC4)cc32)sc1C(N)=O)c1ccccc1C(F)(F)F", "AC50": "0.0372 µM (active)"}, {"smiles": "COc1ccc(C(=O)N2CCN(C(=O)/C=C/c3ccc(Br)cc3)CC2)cc1", "outcome": "inactive"}, {"smiles": "COc1ccc2[nH]c3c(c2c1)CCN[C@]31CS[C@@H]2c3c(OC(C)=O)c(C)c4c(c3[C@H](COC1=O)N1[C@@H]2[C@H]2c3c(cc(C)c(OC)c3O)C[C@@H]([C@@H]1O)N2C)OCO4", "AC50": "0.0034 µM (active)"}]}]}
